# Laboratory results as given in PubChem BioAssay (EPA / NIEHS).
# Results filed as inconclusive are left out. Active and inactive are the calls of the source. The calls were made as follows: active = hit-call score of the fitted dose curve at least 0.9, where 1 is the maximum; inconclusive = response in the unintended direction; inactive = score below 0.9.
# Key:
# [1] = molecular target: human Ephrin type-B Receptor 2 (EphB2), EPHB2 (gene 2048) (UniProt P29323); test: NVS_ENZ_hEphB2: NovaScreen (NVS) Enzymatic Assay for human Ephrin type-B Receptor 2 (EphB2) (AID 2283156)
# Procedure, shortened: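 Compounds were first tested in duplicate at 25 uM, with hits rerun singly in concentration series up to 50 uM. Enzyme activity on fluorescent substrate was read at 1 h by mobility-shift separation, scored as signal loss relative to DMSO.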
# [2] = molecular target: human Fibroblast Growth Factor Receptor 1 (FGFR1), FGFR1 (gene 2260) (UniProt P11362); test: NVS_ENZ_hFGFR1: NovaScreen (NVS) Enzymatic Assay for human Fibroblast Growth Factor Receptor 1 (FGFR1) (AID 2283159);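 also: hits lower the signal so potencies describe inhibitors of the kinase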
# human Fibroblast Growth Factor Receptor 1 (FGFR1), FGFR1 (gene 2260), sequence (P11362 whole entry, looked up): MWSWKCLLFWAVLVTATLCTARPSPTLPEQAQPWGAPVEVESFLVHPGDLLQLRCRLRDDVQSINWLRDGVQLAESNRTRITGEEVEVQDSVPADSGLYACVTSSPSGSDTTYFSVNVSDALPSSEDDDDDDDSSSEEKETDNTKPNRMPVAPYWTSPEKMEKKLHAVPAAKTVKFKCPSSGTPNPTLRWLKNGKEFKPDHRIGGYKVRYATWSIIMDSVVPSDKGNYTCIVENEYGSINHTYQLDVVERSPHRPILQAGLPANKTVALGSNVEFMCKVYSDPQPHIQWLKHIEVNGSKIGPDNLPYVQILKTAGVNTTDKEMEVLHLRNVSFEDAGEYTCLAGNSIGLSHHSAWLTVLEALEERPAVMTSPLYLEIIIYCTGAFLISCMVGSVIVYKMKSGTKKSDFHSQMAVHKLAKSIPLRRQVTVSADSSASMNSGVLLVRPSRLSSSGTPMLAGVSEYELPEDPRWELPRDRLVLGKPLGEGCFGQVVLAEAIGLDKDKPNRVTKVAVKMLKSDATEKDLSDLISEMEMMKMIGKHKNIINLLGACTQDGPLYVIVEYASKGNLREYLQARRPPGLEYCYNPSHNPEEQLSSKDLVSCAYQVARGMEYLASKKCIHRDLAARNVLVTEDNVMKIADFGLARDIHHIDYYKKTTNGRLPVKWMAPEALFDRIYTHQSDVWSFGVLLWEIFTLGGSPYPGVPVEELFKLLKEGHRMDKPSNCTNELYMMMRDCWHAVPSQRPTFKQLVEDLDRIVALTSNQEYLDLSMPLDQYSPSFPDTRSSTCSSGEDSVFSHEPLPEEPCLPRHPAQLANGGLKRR
# Procedure, shortened: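 Cell-free recombinant kinase with fluorescent substrate, product separated by electrophoretic mobility shift; read 1 hour after dosing, loss of signal relative to DMSO. Initial screen in duplicate at 25 uM, actives followed in concentration series.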
# [3] = molecular target: Histone deacetylase 3 (Homo sapiens) (UniProt O15379); test: NVS_ENZ_hHDAC3: NovaScreen (NVS) Enzymatic Assay for human Histone Deacetylase 3 (HDAC3) (AID 2283163)
# Histone deacetylase 3 (Homo sapiens), sequence (O15379 whole entry, looked up): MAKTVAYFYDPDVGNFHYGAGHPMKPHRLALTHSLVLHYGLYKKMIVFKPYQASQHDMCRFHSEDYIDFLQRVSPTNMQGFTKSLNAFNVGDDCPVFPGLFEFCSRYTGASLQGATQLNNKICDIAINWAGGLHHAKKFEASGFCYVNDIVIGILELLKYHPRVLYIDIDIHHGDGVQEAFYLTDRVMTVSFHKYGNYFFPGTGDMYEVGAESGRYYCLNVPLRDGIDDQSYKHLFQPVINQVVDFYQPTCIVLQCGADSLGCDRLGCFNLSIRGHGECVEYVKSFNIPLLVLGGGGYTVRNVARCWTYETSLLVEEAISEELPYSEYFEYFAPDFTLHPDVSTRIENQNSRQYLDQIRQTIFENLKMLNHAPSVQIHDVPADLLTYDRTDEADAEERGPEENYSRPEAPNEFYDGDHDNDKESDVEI
# Procedure, shortened: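 Cell-free enzyme format: loss of fluorescent product after mobility-shift separation, 1 h incubation, recombinant human HDAC3. Single 25 uM duplicate screen first, then concentration series to a 50 uM top for hits; DMSO as baseline.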
# [4] = molecular target: human FYN Proto-Oncogene, Src family Tyrosine Kinase (Fyn), FYN (gene 2534) (UniProt P06241); test: NVS_ENZ_hFyn: NovaScreen (NVS) Enzymatic Assay for human FYN Proto-Oncogene, Src family Tyrosine Kinase (Fyn) (AID 2283161)
# human FYN Proto-Oncogene, Src family Tyrosine Kinase (Fyn), FYN (gene 2534), sequence (P06241 whole entry, looked up): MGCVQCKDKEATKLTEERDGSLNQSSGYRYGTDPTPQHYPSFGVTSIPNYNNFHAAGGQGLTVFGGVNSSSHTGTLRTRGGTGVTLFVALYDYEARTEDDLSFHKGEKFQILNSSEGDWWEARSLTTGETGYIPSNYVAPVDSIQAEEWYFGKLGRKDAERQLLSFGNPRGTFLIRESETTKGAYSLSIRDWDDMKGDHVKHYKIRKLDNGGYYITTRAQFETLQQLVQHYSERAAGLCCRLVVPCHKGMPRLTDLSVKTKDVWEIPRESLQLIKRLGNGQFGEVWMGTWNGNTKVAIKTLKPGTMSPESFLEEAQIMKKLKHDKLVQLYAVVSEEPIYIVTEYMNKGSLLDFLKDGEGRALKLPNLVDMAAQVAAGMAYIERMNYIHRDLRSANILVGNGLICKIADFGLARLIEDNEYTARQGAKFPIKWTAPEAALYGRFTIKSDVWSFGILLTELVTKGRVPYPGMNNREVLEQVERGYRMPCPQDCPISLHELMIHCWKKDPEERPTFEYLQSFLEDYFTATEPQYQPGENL
# Procedure, shortened: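 Cell-free kinase activity read by fluorescence after mobility-shift separation of substrate and product, 1 h post-dose. Initial single concentration 25 uM in duplicate, then concentration-response follow-up; DMSO baseline.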
# [5] = molecular target: human Janus Kinase 2 (Jak2), JAK2 (gene 3717) (UniProt O60674); test: NVS_ENZ_hJak2: NovaScreen (NVS) Enzymatic Assay for human Janus Kinase 2 (Jak2) (AID 2283169)
# human Janus Kinase 2 (Jak2), JAK2 (gene 3717), sequence (O60674 whole entry, looked up): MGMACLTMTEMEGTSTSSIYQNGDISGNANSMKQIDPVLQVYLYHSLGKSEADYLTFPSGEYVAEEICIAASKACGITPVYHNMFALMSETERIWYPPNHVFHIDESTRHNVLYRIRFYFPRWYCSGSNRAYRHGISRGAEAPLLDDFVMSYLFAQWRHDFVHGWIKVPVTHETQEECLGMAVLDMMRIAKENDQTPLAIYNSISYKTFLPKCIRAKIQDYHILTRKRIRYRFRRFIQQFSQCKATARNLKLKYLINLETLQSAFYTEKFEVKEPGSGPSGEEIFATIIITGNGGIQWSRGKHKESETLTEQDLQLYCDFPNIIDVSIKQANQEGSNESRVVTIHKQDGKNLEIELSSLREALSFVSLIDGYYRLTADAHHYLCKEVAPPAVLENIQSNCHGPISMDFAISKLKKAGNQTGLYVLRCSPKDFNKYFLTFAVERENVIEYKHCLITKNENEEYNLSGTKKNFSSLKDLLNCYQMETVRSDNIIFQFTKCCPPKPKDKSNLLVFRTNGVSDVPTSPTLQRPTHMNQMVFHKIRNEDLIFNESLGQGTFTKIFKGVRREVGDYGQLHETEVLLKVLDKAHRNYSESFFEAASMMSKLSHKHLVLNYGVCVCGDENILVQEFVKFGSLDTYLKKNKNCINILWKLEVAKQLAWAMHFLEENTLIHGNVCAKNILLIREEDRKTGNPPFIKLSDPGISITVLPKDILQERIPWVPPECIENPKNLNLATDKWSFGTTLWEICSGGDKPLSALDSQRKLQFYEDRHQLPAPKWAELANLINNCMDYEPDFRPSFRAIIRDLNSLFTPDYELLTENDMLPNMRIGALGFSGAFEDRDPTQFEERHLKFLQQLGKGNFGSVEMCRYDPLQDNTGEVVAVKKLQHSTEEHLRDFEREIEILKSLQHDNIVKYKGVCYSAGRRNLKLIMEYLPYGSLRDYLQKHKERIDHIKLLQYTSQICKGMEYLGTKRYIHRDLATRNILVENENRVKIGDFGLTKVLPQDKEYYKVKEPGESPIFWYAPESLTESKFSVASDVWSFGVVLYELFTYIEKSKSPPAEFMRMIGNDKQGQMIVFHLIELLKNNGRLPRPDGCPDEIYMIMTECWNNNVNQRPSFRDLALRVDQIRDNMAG
# Procedure, shortened: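 Single-point duplicate screen at 25 uM, with hits run in concentration series to a 50 uM top dose. Substrate-product separation by mobility shift with fluorescence detection, 1 h post-dosing; DMSO baseline.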
# [6] = molecular target: human MET Proto-Oncogene, Receptor Tyrosine Kinase (MET), MET (gene 4233) (UniProt P08581); test: NVS_ENZ_hMet: NovaScreen (NVS) Enzymatic Assay for human MET Proto-Oncogene, Receptor Tyrosine Kinase (MET) (AID 2283180)
# Procedure, shortened: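 Hits from a 25 uM duplicate screen were retested in concentration series up to 50 uM. Enzyme activity was measured by fluorescence after electrophoretic separation of product from substrate, 1 h after compound addition, relative to DMSO.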
# [7] = molecular target: Collagenase 3 (Homo sapiens) (UniProt P45452); test: NVS_ENZ_hMMP13: NovaScreen (NVS) Enzymatic Assay for human Matrix Metalloproteinase-13 (MMP13) (AID 2283182)
# Procedure, shortened: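 Recombinant MMP13 cleaving fluorescent substrate, cell-free, measured 1 h after dosing. Primary duplicate screen at 25 uM; actives tested in concentration-response up to 50 uM; loss of signal relative to DMSO.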
# [8] = molecular target: human Matrix Metalloproteinase-2 (MMP2), MMP2 (gene 4313) (UniProt P08253); test: NVS_ENZ_hMMP2: NovaScreen (NVS) Enzymatic Assay for human Matrix Metalloproteinase-2 (MMP2) (AID 2283184)
# human Matrix Metalloproteinase-2 (MMP2), MMP2 (gene 4313), sequence (P08253 whole entry, looked up): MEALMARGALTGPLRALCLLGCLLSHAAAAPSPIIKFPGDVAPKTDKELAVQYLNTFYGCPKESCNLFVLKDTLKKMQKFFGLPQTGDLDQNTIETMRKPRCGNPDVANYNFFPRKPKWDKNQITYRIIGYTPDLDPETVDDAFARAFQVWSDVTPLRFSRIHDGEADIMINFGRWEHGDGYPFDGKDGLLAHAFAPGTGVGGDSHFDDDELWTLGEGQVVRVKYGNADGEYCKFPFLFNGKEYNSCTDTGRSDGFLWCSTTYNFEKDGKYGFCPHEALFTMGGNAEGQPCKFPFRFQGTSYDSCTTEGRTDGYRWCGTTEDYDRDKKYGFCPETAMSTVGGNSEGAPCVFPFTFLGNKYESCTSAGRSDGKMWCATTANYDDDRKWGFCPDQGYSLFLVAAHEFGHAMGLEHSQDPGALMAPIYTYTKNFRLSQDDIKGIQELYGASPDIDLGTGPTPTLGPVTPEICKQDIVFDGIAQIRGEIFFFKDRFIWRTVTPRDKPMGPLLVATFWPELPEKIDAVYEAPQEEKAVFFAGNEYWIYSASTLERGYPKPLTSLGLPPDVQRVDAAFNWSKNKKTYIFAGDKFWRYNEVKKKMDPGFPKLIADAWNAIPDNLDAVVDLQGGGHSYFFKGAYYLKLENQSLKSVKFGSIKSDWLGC
# Procedure, shortened: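 Compounds first screened in duplicate at a single 25 uM, with actives followed up in concentration series. Recombinant human MMP2 cleaves a fluorogenic substrate; fluorescence taken at 1 h, inhibition fitted relative to DMSO.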
# [9] = molecular target: human Matrix Metalloproteinase-3 (MMP3), MMP3 (gene 4314) (UniProt P08254); test: NVS_ENZ_hMMP3: NovaScreen (NVS) Enzymatic Assay for human Matrix Metalloproteinase-3 (MMP3) (AID 2283185)
# human Matrix Metalloproteinase-3 (MMP3), MMP3 (gene 4314), sequence (P08254 whole entry, looked up): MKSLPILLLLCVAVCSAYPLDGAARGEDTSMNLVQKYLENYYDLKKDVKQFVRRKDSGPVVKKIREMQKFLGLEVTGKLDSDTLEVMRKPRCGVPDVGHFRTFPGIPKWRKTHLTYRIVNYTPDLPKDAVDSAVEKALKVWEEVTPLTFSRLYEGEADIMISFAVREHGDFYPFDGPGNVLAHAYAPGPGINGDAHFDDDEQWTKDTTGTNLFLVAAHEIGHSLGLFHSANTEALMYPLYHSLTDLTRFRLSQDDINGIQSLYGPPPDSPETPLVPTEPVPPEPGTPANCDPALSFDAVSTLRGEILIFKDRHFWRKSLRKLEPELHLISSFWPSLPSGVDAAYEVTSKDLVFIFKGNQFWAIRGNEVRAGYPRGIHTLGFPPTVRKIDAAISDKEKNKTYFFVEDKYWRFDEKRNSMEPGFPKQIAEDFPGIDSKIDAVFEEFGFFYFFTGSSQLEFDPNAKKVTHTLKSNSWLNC
# Procedure, shortened: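 Fluorescent substrate turnover by recombinant MMP3 read after 1 h, signal loss scored against DMSO. Compounds first run in duplicate at 25 uM single dose, then actives confirmed by concentration series.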
# [10] = molecular target: human Matrix Metalloproteinase-7 (MMP7), MMP7 (gene 4316) (UniProt P09237); test: NVS_ENZ_hMMP7: NovaScreen (NVS) Enzymatic Assay for human Matrix Metalloproteinase-7 (MMP7) (AID 2283183)
# human Matrix Metalloproteinase-7 (MMP7), MMP7 (gene 4316), sequence (P09237 whole entry, looked up): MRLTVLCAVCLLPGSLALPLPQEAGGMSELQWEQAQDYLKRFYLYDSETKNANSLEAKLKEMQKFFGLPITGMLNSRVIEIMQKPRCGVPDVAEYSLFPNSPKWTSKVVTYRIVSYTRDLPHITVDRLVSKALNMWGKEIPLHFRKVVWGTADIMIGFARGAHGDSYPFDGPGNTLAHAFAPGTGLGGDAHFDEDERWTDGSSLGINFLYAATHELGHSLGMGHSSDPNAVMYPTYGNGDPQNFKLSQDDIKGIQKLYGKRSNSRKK
# Procedure, shortened: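 Compounds first tested at 25 uM in duplicate, then at up to 50 uM in concentration series if active. Protease activity measured by fluorescence intensity 1 h after dosing, with fitting relative to DMSO.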
# [11] = molecular target: human p21 Activated Kinase 4 (PAK4), PAK4 (gene 10298) (UniProt O96013); test: NVS_ENZ_hPAK4: NovaScreen (NVS) Enzymatic Assay for human p21 Activated Kinase 4 (PAK4) (AID 2283189)
# human p21 Activated Kinase 4 (PAK4), PAK4 (gene 10298), sequence (O96013 whole entry, looked up): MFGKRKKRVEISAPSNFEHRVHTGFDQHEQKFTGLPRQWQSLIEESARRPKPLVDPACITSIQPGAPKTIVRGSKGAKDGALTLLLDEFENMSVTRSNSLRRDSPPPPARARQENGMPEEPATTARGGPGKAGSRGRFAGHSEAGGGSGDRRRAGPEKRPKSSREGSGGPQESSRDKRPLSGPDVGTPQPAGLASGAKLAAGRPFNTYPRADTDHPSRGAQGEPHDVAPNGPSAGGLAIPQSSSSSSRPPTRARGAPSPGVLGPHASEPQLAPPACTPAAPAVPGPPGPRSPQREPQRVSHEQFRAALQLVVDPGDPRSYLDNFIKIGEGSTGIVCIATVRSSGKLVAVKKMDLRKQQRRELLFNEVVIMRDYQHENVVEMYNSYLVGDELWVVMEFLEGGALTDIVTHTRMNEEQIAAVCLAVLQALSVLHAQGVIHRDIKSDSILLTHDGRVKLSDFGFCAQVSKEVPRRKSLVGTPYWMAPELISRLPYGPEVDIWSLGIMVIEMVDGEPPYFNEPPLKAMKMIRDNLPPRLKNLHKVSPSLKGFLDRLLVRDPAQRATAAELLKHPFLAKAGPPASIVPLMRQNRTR
# Procedure, shortened: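 Extracted PAK4 enzyme activity read by fluorescence with mobility-shift separation 1 h after chemical addition. Duplicate single-concentration screen at 25 uM, DMSO as negative control.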
# [12] = molecular target: human Phosphodiesterase 4A1 (PDE4A1), PDE4A (gene 5141) (UniProt P27815); test: NVS_ENZ_hPDE4A1: NovaScreen (NVS) Enzymatic Assay for human Phosphodiesterase 4A1 (PDE4A1) (AID 2283191)
# Procedure, shortened: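 Fluorescent substrate turnover by recombinant PDE4A1 read after 1 h by mobility-shift separation. Primary duplicate screen at 25 uM; hits retested in concentration series with a 50 uM maximum, relative to DMSO.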
smiles,measurement,setting,value
O=C(O)C(Cl)(Cl)Cl,outcome,[1],inactive
CC(=O)[O][Hg][c]1ccccc1,AC50,[2],33.4 µM (active)
same,AC50,[3],9.74 µM (active)
NC(=O)O,outcome,[4],inactive
O=[N+]([O-])c1ccc(O)c([N+](=O)[O-])c1,outcome,[3],inactive
Cn1sc(Cl)cc1=O,outcome,[5],inactive
CC(C)(C)c1cc(O)ccc1O,outcome,[6],inactive
O=C(O)C(F)(F)C(F)(F)C(F)(F)C(F)(F)C(F)(F)C(F)(F)C(F)(F)C(F)(F)C(F)(F)C(F)(F)F,AC50,[7],23.3 µM (active)
same,AC50,[8],21.9 µM (active)
same,AC50,[9],10.3 µM (active)
COc1cc(-c2ccc(N)c(OC)c2)ccc1N,AC50,[7],17.9 µM (active)
same,AC50,[8],7.86 µM (active)
O=C1C2(Cl)C3(Cl)C4(Cl)C(Cl)(Cl)C5(Cl)C3(Cl)C1(Cl)C5(Cl)C24Cl (stereo unspecified),AC50,[10],5.85 µM (active)
C[C@]12CCC(=O)C[C@@H]1CC[C@@H]1[C@@H]2CC[C@]2(C)[C@@H](O)CC[C@@H]12,outcome,[11],inactive
CC(C)(OO)c1ccccc1,outcome,[11],inactive
CCN1CCC2(CC1)COc1cc3c(cc12)N(C(=O)c1ccc(-c2ccc(-c4nnc(C)o4)cc2C)cc1)CC3,AC50,[12],10.2 µM (active)
